Results: PubChem BioAssay (EPA / NIEHS)
Active and inactive are the calls of the source. The calls were made as follows: active = hit-call score of the fitted dose curve at least 0.9, where 1 is the maximum; inactive = score below 0.9.

Test: APR_HepG2_MitoMass_24hr: Apredica 24-hour HepG2 Assay for Mitochondrial Mass (AID 2282912)
Conditions: high-content imaging, actives raise or lower the signal
How it was run: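 After 24 hr of treatment at 0.39 to 200 uM, HepG2 cells take up 250 nM MitoTracker Red CMXRos for 30 min and are then fixed with 3.7% formaldehyde. Per-well images are quantified, and any change in either direction is scored against solvent.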

Structure (SMILES) | outcome | AC50
CC(N)=O | inactive | –
CC(COCC(C)OC(=O)c1ccccc1)OC(=O)c1ccccc1 (stereo not given) | inactive | –
O=C(NS(=O)(=O)/C=C/c1cccs1)c1ccc(F)cc1Br | inactive | –
O=C(Oc1ccccc1)c1cccc(C(=O)Oc2ccccc2)c1 | inactive | –
Cc1occc(=O)c1O | inactive | –
N[C@@H](Cc1c[nH]c2ccccc12)C(=O)O | inactive | –
CSc1ccc(Oc2ccc(S(N)(=O)=O)cc2CN(C)C)cc1C | – | 100 µM (active)
CC(=O)O[C@]1(C(C)=O)CC[C@H]2[C@@H]3C=C(Cl)C4=CC(=O)[C@@H]5C[C@@H]5[C@]4(C)[C@H]3CC[C@@]21C | inactive | –
CC(=O)O | inactive | –
CCCCOC(=O)CCCCC(=O)OCCCC | inactive | –
CCCCCCCCCCCCCCCCO | inactive | –
O=C(N[C@@H](c1ccccc1)[C@@H]1CCCCN1)c1cccc(C(F)(F)F)c1Cl | – | 12.6 µM (active)
Cn1cnc2c1c(=O)[nH]c(=O)n2C | inactive | –
O=Cc1ccccc1C=O | inactive | –
NC=O | inactive | –
CC(=O)CC(c1ccccc1)c1c(O)c2ccccc2oc1=O (stereo not given) | inactive | –
C#CC(O)C(CC)CCCC (stereo not given) | inactive | –
Nc1nc(=S)c2[nH]cnc2[nH]1 | inactive | –
Cc1ccc(-c2cc(C(F)(F)F)nn2-c2ccc(S(N)(=O)=O)cc2)cc1 | – | 64 µM (active)
CCCCCCC(C=O)=Cc1ccccc1 | – | 53.5 µM (active)
O=C1NC(=O)C(c2ccccc2)(c2ccccc2)N1 | inactive | –
O=C(O)c1cccnc1 | inactive | –
O=C1CCCCC1 | inactive | –
CCCC(=O)O | inactive | –
C/C=C/c1ccc(OC)cc1 | inactive | –
CC(=O)OCC(COC(C)=O)OC(C)=O | inactive | –
O=NO | inactive | –
CC(C)c1cccc(C(C)C)c1 | inactive | –
CC(C)NCC(O)c1ccc(O)c(O)c1 (stereo not given) | inactive | –
CC(C)COC(=O)CCCCC(=O)OCC(C)C | inactive | –

Test: APR_HepG2_CellCycleArrest_72hr: Apredica 72-hour HepG2 Assay for Cell Cycle Arrest (AID 2282914)
Conditions: high-content imaging, actives raise or lower the signal
How it was run: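 HepG2 cells exposed 72 h in duplicate to 0.39–200 uM compound, 0.5% DMSO final. Formaldehyde-fixed, Hoechst 33342-stained nuclei imaged at 20x, six fields per well; DNA content per valid cell quantified by cell-cycle image analysis, bidirectional fit versus DMSO.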

Structure (SMILES) | outcome | AC50
CC(N)=O | inactive | –
CC(COCC(C)OC(=O)c1ccccc1)OC(=O)c1ccccc1 (stereo not given) | inactive | –
O=C(NS(=O)(=O)/C=C/c1cccs1)c1ccc(F)cc1Br | inactive | –
O=C(Oc1ccccc1)c1cccc(C(=O)Oc2ccccc2)c1 | inactive | –
Cc1occc(=O)c1O | inactive | –
N[C@@H](Cc1c[nH]c2ccccc12)C(=O)O | inactive | –
CSc1ccc(Oc2ccc(S(N)(=O)=O)cc2CN(C)C)cc1C | inactive | –
CC(=O)O[C@]1(C(C)=O)CC[C@H]2[C@@H]3C=C(Cl)C4=CC(=O)[C@@H]5C[C@@H]5[C@]4(C)[C@H]3CC[C@@]21C | inactive | –
CC(=O)O | – | 0.16 µM (active)
CCCCOC(=O)CCCCC(=O)OCCCC | inactive | –
CCCCCCCCCCCCCCCCO | inactive | –
O=C(N[C@@H](c1ccccc1)[C@@H]1CCCCN1)c1cccc(C(F)(F)F)c1Cl | inactive | –
Cn1cnc2c1c(=O)[nH]c(=O)n2C | inactive | –
O=Cc1ccccc1C=O | inactive | –
NC=O | inactive | –
CC(=O)CC(c1ccccc1)c1c(O)c2ccccc2oc1=O (stereo not given) | inactive | –
C#CC(O)C(CC)CCCC (stereo not given) | inactive | –
Nc1nc(=S)c2[nH]cnc2[nH]1 | – | 63.2 µM (active)
Cc1ccc(-c2cc(C(F)(F)F)nn2-c2ccc(S(N)(=O)=O)cc2)cc1 | – | 28.6 µM (active)
CCCCCCC(C=O)=Cc1ccccc1 | – | 57 µM (active)
O=C1NC(=O)C(c2ccccc2)(c2ccccc2)N1 | inactive | –
O=C(O)c1cccnc1 | inactive | –
O=C1CCCCC1 | inactive | –
CCCC(=O)O | inactive | –
C/C=C/c1ccc(OC)cc1 | inactive | –
CC(=O)OCC(COC(C)=O)OC(C)=O | inactive | –
O=NO | inactive | –
CC(C)c1cccc(C(C)C)c1 | inactive | –
CC(C)NCC(O)c1ccc(O)c(O)c1 (stereo not given) | inactive | –
CC(C)COC(=O)CCCCC(=O)OCC(C)C | inactive | –

Test: APR_HepG2_CellLoss_72hr: Apredica 72-hour HepG2 Assay for Cell Loss (AID 2282915)
Conditions: high-content imaging
How it was run: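 HepG2 cells exposed 72 h to compound at 0.39–200 uM (10 concentrations, duplicate) in 0.5% DMSO. Fixed with 3.7% formaldehyde and Hoechst 33342-stained. Imaged at 20x; nuclear count gives cell number, fitted bidirectionally versus DMSO.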

Structure (SMILES) | AC50 | outcome
CC(N)=O | 115 µM (active) | –
CC(COCC(C)OC(=O)c1ccccc1)OC(=O)c1ccccc1 (stereo not given) | – | inactive
O=C(NS(=O)(=O)/C=C/c1cccs1)c1ccc(F)cc1Br | 80.8 µM (active) | –
O=C(Oc1ccccc1)c1cccc(C(=O)Oc2ccccc2)c1 | 113 µM (active) | –
Cc1occc(=O)c1O | – | inactive
N[C@@H](Cc1c[nH]c2ccccc12)C(=O)O | – | inactive
CSc1ccc(Oc2ccc(S(N)(=O)=O)cc2CN(C)C)cc1C | 108 µM (active) | –
CC(=O)O[C@]1(C(C)=O)CC[C@H]2[C@@H]3C=C(Cl)C4=CC(=O)[C@@H]5C[C@@H]5[C@]4(C)[C@H]3CC[C@@]21C | – | inactive
CC(=O)O | 49.4 µM (active) | –
CCCCOC(=O)CCCCC(=O)OCCCC | – | inactive
CCCCCCCCCCCCCCCCO | – | inactive
O=C(N[C@@H](c1ccccc1)[C@@H]1CCCCN1)c1cccc(C(F)(F)F)c1Cl | 15.2 µM (active) | –
Cn1cnc2c1c(=O)[nH]c(=O)n2C | – | inactive
O=Cc1ccccc1C=O | – | inactive
NC=O | – | inactive
CC(=O)CC(c1ccccc1)c1c(O)c2ccccc2oc1=O (stereo not given) | – | inactive
C#CC(O)C(CC)CCCC (stereo not given) | – | inactive
Nc1nc(=S)c2[nH]cnc2[nH]1 | 17.9 µM (active) | –
Cc1ccc(-c2cc(C(F)(F)F)nn2-c2ccc(S(N)(=O)=O)cc2)cc1 | 40.8 µM (active) | –
CCCCCCC(C=O)=Cc1ccccc1 | 50.2 µM (active) | –
O=C1NC(=O)C(c2ccccc2)(c2ccccc2)N1 | – | inactive
O=C(O)c1cccnc1 | – | inactive
O=C1CCCCC1 | – | inactive
CCCC(=O)O | – | inactive
C/C=C/c1ccc(OC)cc1 | – | inactive
CC(=O)OCC(COC(C)=O)OC(C)=O | – | inactive
O=NO | – | inactive
CC(C)c1cccc(C(C)C)c1 | – | inactive
CC(C)NCC(O)c1ccc(O)c(O)c1 (stereo not given) | 91.3 µM (active) | –
CC(C)COC(=O)CCCCC(=O)OCC(C)C | – | inactive
